Data published in PubChem BioAssay (EPA / NIEHS).
Activity calls are given as the source filed them. The calls were made as follows: active = hit-call score of the fitted dose curve at least 0.9, where 1 is the maximum; inactive = score below 0.9.

Assays:
[1] = molecular target: Transcriptional activator Myb (Homo sapiens) (UniProt P10242); experiment: ATG_Myb_CIS: Attagene CIS-FACTORIAL HepG2 Assay for human Myeloblastosis (Myb) Proto-Oncogene Transcription Factor (AID 2282986); settings: HepG2 Attagene CIS-FACTORIAL Myb reporter transcription; actives raise or lower the signal
Sequence of Transcriptional activator Myb (Homo sapiens) (P10242 whole entry, looked up): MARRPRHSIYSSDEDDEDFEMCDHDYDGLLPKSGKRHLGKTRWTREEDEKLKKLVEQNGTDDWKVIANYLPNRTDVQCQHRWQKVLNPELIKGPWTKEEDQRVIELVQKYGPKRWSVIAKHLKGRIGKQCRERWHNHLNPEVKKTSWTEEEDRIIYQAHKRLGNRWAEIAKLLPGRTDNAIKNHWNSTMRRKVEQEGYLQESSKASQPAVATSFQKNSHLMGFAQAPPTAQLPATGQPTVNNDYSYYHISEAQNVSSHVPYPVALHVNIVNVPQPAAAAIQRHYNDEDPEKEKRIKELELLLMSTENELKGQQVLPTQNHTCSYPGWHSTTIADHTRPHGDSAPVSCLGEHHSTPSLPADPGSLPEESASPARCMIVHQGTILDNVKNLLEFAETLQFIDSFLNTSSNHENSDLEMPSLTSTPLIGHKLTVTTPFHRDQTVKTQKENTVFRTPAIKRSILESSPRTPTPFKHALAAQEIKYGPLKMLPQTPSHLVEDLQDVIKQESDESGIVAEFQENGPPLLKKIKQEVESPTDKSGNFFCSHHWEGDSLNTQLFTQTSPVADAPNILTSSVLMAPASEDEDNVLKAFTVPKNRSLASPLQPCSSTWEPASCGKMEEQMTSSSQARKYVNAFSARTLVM
In short: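 After 24 h of compound dosing, total RNA from transfected HepG2 cells is reverse-transcribed and the reporter sequences amplified, labeled and separated by capillary electrophoresis. Values come from bidirectional fitting against DMSO.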

[2] = molecular target: Nuclear respiratory factor 1 (Homo sapiens) (UniProt Q16656); experiment: ATG_NRF1_CIS: Attagene CIS-FACTORIAL HepG2 Assay for human Nuclear Respiratory Factor 1 (NRF1) Orphan Gene (AID 2282987); settings: HepG2 NRF1 cis-element reporter, Attagene multiplex; actives raise or lower the signal
Sequence of Nuclear respiratory factor 1 (Homo sapiens) (Q16656 whole entry, looked up): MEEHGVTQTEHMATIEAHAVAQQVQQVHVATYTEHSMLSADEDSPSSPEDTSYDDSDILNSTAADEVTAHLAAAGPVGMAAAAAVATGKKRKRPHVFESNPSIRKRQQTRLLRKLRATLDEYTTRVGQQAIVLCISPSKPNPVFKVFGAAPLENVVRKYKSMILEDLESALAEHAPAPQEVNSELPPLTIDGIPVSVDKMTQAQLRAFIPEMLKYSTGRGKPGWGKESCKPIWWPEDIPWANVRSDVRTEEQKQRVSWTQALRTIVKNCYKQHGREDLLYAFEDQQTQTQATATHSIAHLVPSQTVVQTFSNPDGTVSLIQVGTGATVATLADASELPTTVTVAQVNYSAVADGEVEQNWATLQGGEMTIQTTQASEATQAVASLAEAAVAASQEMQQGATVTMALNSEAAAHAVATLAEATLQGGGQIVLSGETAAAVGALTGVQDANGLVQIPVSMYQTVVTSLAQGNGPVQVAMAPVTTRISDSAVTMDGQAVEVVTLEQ
In short: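 Measured: fluorescent reporter-specific RT-PCR products from transfected HepG2 cells, separated by capillary electrophoresis. Exposure lasted 24 h. Analysis used bidirectional curve fitting with DMSO as negative control.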

[3] = ATG_NFI_CIS: Attagene CIS-FACTORIAL HepG2 Assay for human Nuclear Factor I (NFI) (AID 2282989); settings: HepG2 cis-regulatory reporter, NFI response element transcription; actives raise or lower the signal
In short: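 After transient transfection of HepG2 with cis-promoter reporter constructs and 24 h dosing, RNA is reverse-transcribed, amplified, 6-FAM end-labelled and HpaI-digested before capillary analysis. Bidirectional curve fitting against DMSO.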

[4] = molecular target: Myc proto-oncogene protein (Homo sapiens) (UniProt P01106); experiment: ATG_Myc_CIS: Attagene CIS-FACTORIAL HepG2 Assay for human Myelocytomatosis (Myc) Proto-Oncogene Transcription Factor (AID 2282990); settings: HepG2, Attagene cis-reporter transcription factor activity; actives raise or lower the signal
Sequence of Myc proto-oncogene protein (Homo sapiens) (P01106 whole entry, looked up): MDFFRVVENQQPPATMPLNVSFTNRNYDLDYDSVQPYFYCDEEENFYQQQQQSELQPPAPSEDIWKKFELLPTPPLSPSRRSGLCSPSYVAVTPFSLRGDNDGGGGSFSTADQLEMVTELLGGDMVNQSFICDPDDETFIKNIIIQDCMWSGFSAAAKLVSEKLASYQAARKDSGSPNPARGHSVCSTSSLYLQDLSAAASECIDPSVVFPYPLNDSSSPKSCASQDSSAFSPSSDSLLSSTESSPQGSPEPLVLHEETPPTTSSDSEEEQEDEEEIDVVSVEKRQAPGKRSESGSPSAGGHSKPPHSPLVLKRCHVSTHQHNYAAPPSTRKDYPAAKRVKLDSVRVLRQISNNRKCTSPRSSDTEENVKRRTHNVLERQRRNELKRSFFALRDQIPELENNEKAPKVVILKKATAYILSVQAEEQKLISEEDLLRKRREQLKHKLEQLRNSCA
In short: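 DMSO-normalised, bidirectionally fitted reporter mRNA signal. HepG2 cells transfected with cis reporter constructs, treated 24 h; transcripts detected by RT-PCR, 6-FAM primer extension and CE.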

[5] = ATG_NF_kB_CIS: Attagene CIS-FACTORIAL HepG2 Assay for human Nuclear Factor Kappa B (NF-kB) (AID 2282991); settings: HepG2 Attagene cis-factorial NF-kB reporter mRNA; actives raise or lower the signal
In short: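 Fluorescence of labelled RT-PCR products separated by capillary electrophoresis gives reporter mRNA levels from transfected HepG2 cells exposed 24 h; values are fitted in both directions relative to DMSO.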

[6] = ATG_NRF2_ARE_CIS: Attagene CIS-FACTORIAL HepG2 Assay for human Nuclear Factor Erythroid 2 Related Factor 2 (NFR2) response to Antioxidant Response Elements (ARE) (AID 2282992); settings: HepG2 Attagene ARE/NRF2 reporter, transcription factor activity; actives raise or lower the signal
In short: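 HepG2 cells transiently transfected with multiplexed cis-element reporter constructs, 24 h after chemical dosing; reporter mRNA quantified by RT-PCR, fluorescent primer extension, HpaI digestion and capillary electrophoresis. Bidirectional fit relative to DMSO.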

[7] = ATG_Oct_MLP_CIS: Attagene CIS-FACTORIAL HepG2 Assay for human Octamer-Binding Transcription Factor (Oct) (AID 2282993); settings: HepG2 Attagene cis-factorial Oct reporter, mRNA; actives raise or lower the signal
In short: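 Cells of the HepG2 line express promoter-controlled reporter sequences whose mRNA levels, after 24 h treatment, are measured by RT-PCR and capillary electrophoresis. Increases and decreases are scored relative to DMSO.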

[8] = molecular target: Cellular tumor antigen p53 (Homo sapiens) (UniProt P04637); experiment: ATG_p53_CIS: Attagene CIS-FACTORIAL HepG2 Assay for human p53 Transcription Factor (AID 2282994); settings: HepG2 p53 cis-element reporter, Attagene mRNA; actives raise or lower the signal
Sequence of Cellular tumor antigen p53 (Homo sapiens) (P04637 whole entry, looked up): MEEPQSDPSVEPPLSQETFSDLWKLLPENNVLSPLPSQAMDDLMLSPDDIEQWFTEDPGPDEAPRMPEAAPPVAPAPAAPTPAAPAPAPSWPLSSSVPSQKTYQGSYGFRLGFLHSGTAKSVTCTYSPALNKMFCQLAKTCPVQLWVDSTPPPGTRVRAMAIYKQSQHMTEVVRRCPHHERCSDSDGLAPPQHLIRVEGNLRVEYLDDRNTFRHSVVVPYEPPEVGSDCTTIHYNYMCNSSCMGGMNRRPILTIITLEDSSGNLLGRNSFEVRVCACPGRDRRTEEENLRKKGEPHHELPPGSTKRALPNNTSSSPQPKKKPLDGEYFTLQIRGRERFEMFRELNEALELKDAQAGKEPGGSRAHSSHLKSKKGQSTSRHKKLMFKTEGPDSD
In short: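 HepG2 cells transiently transfected with cis-regulated multiple reporter transcription units, dosed 24 h. Reporter mRNA measured by RT-PCR, 6-FAM primer extension, HpaI digestion and capillary electrophoresis; bidirectional fit relative to DMSO.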

[9] = BSK_3C_TissueFactor: BioMAP Diversity Plus: 3C Assay for Tissue Factor Biomarker Activity (AID 2282997); settings: BioMAP 3C HUVEC, tissue factor biomarker readout; actives raise or lower the signal
In short: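 ELISA read-out of Tissue Factor levels on human umbilical vein endothelium collected 24 h after chemical dosing. Gain or loss of signal was fitted relative to DMSO.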

[10] = BSK_3C_uPAR: BioMAP Diversity Plus: 3C Assay for Urokinase-type plasminogen activator receptor (uPAR) Biomarker Activity (AID 2282998); settings: BioMAP 3C HUVEC, uPAR biomarker ELISA; actives raise or lower the signal
In short: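 Endothelial primary cells of human umbilical vein origin received test chemical; 24 h later uPAR was assayed by ELISA. Fitting was bidirectional, DMSO as negative control.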

Measured: AC50

CCOP(=S)(OCC)SCS(=O)(=O)CC
inactive: all assays above

ClC(Cl)=C(c1ccc(Cl)cc1)c1ccccc1Cl
active: [3] 181 µM | [6] 35.3 µM | [7] 100 µM | [9] 20 µM | [10] 10.5 µM
inactive: all other assays above

O=C(O)C=CC(F)(C(F)(F)F)C(F)(F)F
inactive: all assays above

CCOP(=O)(O)C(N)=O
inactive: [1] | [2] | [3] | [4] | [6] | [7]

Cc1ccc([N+](=O)[O-])cc1C
not listed: [8]
inactive: all other assays above

O=C(O)C(Cl)Cl
not listed: [5] | [8]
inactive: all other assays above

CCOS(=O)(=O)OCC
not listed: [5]
inactive: all other assays above

ClC(Cl)c1ccccc1
not listed: [8]
inactive: all other assays above

CCOP(=S)(Oc1ccc([N+](=O)[O-])cc1)c1ccccc1 (stereo unspecified)
active: [6] 7.75 µM
not listed: [8]
inactive: all other assays above

CCNc1nc(Cl)nc(NC(C)(C)C)n1
not listed: [8]
inactive: all other assays above

CCCCN(CCCC)SN(C)C(=O)Oc1cccc2c1OC(C)(C)C2
active: [6] 31.6 µM | [9] 20 µM | [10] 32.3 µM
not listed: [8]
inactive: all other assays above

Nc1ccc(Cl)cc1
not listed: [5]
inactive: all other assays above

ClC(Cl)(Cl)c1ccccc1
not listed: [5]
inactive: all other assays above

O=C(O)CF
inactive: [1] | [2] | [3] | [4] | [6] | [7]

CCCN(CCC)c1c([N+](=O)[O-])cc(C(C)C)cc1[N+](=O)[O-]
active: [6] 38.4 µM | [10] 33.7 µM
not listed: [5]
inactive: all other assays above

CC(C)(C)N(NC(=O)c1ccc(Cl)cc1)C(=O)c1ccccc1
inactive: [1] | [2] | [3] | [4] | [6] | [7]

CCOP(=S)(S)OCC
active: [6] 67.4 µM
not listed: [5]
inactive: all other assays above

CC(C)(C)OOC(C)(C)C
inactive: all assays above

CC(C)Nc1ccc(Nc2ccccc2)cc1
active: [6] 8.92 µM | [9] 8.11 µM | [10] 13.2 µM
not listed: [5]
inactive: all other assays above

CSC(C)(C)C=NO
not listed: [5] | [8]
inactive: all other assays above

Nc1cc2c3c(c1)C(c1ccccc1)=N[C@@H](NC(=O)c1cccnc1)C(=O)N3CC2
active: [7] 52.9 µM
not listed: [8]
inactive: all other assays above

CCOP(=S)(OCC)SCSCC
active: [6] 73 µM
not listed: [8]
inactive: all other assays above

O=P1(N(CCCl)CCCl)NCCCO1 (stereo unspecified)
inactive: all assays above

CCOC(=O)c1ccccc1N
inactive: [1] | [2] | [3] | [4] | [6] | [7]

Nc1ccc2ccccc2c1
not listed: [5]
inactive: all other assays above

COCCOCCO
not listed: [8]
inactive: all other assays above

Nc1ccc(Sc2ccc(N)cc2)cc1
active: [6] 50.4 µM
inactive: [1] | [2] | [3] | [4] | [7]

O=[N+]([O-])c1ccc(Cl)c(Cl)c1
active: [6] 100 µM
not listed: [8]
inactive: all other assays above

Cc1c([N+](=O)[O-])cc2c(c1[N+](=O)[O-])C(C)(C)CC2(C)C
active: [4] 3.03 µM | [9] 3.62 µM | [10] 0.87 µM
not listed: [5]
inactive: all other assays above

CC(Cl)(Cl)C(=O)O
not listed: [5] | [8]
inactive: all other assays above

c1ccc2c(c1)Nc1ccccc1S2
active: [6] 20.6 µM
not listed: [5]
inactive: all other assays above

Cc1ccc(O)cc1C
inactive: [1] | [4] | [7] | [8] | [9] | [10]

CCCCC(CC)COP(=O)(Oc1ccccc1)Oc1ccccc1 (stereo unspecified)
active: [1] 143 µM | [2] 173 µM | [3] 158 µM | [4] 143 µM | [5] 159 µM | [6] 12.2 µM | [7] 87.1 µM | [9] 9.63 µM | [10] 12.1 µM

CCCCOCC1CO1 (stereo unspecified)
not listed: [5] | [9] | [10]
inactive: all other assays above

CCOP(=S)(NC(C)C)Oc1ccccc1C(=O)OC(C)C (stereo unspecified)
not listed: [5]
inactive: all other assays above

OCC1CO1 (stereo unspecified)
not listed: [5]
inactive: all other assays above

CC(C)(C)c1ccc(O)cc1
inactive: [1] | [4] | [9] | [10]
active: [7] 166 µM | [8] 170 µM

CC(Cc1ccc(OCC(=O)O)cc1)NCC(O)c1csc(C(F)(F)F)n1 (stereo unspecified)
not listed: [5]
inactive: all other assays above

CN(C)C(=O)Cl
not listed: [8]
inactive: all other assays above

CCCCc1ccccc1
not listed: [5] | [8]
inactive: all other assays above

CCOP(=S)(OCC)SCSc1ccc(Cl)cc1
active: [6] 29.6 µM | [9] 0.0123 µM | [10] 0.397 µM
not listed: [8]
inactive: all other assays above

c1ccc2c(c1)sc1ccccc12
not listed: [5]
inactive: all other assays above
